Assay results reported in the supplement of paper PMC6411743.
± gives the standard deviation of the averaged measurements. About 5,400 targets were measured; listed, in parts, are those with the largest changes and a random draw of the rest.

Compound: Nc1nc2c(ncn2[C@@H]2O[C@H](COP(=O)(O)OP(=O)(O)OP(=O)(O)O)[C@@H](O)[C@H]2O)c(=O)[nH]1 [guanosine triphosphate]
Experiment: NP40-soluble protein abundance relative to vehicle (solubility fold change) (ratio); higher = more soluble protein in presence of GTP
Outline: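 In three independent experiments, Jurkat crude lysate made by Dounce homogenisation was treated for 10 min at room temperature and then 3 min at 37 °C with eight concentrations ranging from 0.1 to 10 mM. It was then solubilised with 0.8% NP40 plus benzonase for 60 min at 4 °C and ultracentrifuged. The supernatant was TMT-labelled for LC-MS/MS, and each value is the fold change against the detergent-processed vehicle for the same replicate, using vsn-normalised intensities.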

UniProt Q9NYL4, sequence (Q9NYL4 whole entry, one chain of several): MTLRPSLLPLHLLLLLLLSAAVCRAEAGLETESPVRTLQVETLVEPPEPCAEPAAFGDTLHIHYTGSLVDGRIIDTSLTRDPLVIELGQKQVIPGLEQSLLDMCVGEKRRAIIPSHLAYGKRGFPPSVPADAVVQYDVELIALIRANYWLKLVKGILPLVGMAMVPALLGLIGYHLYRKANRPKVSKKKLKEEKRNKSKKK
UniProt Q8NEY8, sequence (Q8NEY8 whole entry, one chain of several): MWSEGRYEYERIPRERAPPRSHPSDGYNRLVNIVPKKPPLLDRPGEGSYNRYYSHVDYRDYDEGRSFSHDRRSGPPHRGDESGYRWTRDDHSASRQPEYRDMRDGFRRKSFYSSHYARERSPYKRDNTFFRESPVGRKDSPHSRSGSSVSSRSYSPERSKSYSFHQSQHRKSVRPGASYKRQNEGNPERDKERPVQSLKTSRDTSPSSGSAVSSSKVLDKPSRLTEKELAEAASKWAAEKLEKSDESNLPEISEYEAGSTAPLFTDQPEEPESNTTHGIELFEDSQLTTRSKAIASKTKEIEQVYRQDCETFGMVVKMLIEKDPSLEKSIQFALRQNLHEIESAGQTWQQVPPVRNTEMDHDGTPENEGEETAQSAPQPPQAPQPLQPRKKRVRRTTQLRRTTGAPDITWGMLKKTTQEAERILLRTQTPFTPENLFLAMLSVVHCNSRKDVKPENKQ
UniProt Q15005, sequence (Q15005 whole entry, one chain of several): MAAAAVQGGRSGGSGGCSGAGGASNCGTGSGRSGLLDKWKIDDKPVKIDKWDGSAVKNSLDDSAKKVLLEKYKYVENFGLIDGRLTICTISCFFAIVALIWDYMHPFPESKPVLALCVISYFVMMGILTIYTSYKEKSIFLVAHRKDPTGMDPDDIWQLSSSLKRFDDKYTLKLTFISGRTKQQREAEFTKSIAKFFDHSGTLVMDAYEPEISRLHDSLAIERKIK
UniProt O94880, sequence (O94880 whole entry, one chain of several): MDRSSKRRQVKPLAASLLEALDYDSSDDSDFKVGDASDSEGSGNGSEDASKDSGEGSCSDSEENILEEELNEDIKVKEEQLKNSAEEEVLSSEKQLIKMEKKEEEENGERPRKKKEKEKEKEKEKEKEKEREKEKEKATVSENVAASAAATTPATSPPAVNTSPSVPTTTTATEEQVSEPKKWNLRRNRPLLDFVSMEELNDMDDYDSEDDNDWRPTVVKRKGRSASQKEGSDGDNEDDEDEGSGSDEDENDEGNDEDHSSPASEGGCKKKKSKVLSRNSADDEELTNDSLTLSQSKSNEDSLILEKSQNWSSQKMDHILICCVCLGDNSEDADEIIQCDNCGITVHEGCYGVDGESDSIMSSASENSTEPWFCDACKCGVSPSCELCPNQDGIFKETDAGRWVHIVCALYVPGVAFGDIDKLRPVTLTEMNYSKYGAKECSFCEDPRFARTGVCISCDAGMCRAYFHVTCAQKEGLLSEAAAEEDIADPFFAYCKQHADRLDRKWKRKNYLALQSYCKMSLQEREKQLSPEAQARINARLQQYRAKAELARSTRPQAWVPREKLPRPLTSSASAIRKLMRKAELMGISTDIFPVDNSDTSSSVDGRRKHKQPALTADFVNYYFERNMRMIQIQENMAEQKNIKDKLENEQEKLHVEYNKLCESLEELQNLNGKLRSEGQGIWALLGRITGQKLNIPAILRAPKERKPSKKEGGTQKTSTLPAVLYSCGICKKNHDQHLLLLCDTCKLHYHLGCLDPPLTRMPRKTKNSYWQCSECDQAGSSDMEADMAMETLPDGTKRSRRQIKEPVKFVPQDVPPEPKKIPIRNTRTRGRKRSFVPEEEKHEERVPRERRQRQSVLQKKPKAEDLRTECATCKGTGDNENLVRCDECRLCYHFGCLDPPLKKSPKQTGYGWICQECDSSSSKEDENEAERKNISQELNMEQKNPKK
UniProt P51957, sequence (P51957 whole entry, looked up, one chain of several): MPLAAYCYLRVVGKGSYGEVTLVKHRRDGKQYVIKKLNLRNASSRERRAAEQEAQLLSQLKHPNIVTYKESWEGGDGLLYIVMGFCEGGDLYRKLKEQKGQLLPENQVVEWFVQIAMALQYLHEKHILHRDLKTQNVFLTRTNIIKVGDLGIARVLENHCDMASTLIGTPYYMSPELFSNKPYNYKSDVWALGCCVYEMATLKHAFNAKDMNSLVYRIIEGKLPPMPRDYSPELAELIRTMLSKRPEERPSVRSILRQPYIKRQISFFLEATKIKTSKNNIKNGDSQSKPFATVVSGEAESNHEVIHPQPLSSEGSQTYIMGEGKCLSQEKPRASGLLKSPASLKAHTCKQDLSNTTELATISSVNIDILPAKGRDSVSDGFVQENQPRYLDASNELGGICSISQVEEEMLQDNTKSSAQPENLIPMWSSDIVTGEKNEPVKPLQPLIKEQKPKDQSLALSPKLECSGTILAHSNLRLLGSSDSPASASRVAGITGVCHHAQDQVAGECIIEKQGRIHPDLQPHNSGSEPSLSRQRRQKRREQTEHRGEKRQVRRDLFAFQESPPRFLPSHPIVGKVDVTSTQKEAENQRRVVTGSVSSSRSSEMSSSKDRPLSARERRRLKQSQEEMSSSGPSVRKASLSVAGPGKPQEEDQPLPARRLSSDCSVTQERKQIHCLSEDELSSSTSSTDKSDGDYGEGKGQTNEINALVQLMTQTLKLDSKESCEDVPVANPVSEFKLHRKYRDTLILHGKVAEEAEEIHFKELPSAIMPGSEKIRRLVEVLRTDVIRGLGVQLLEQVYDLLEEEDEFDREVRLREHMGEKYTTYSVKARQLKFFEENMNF
UniProt P02792, sequence (P02792 whole entry, one chain of several): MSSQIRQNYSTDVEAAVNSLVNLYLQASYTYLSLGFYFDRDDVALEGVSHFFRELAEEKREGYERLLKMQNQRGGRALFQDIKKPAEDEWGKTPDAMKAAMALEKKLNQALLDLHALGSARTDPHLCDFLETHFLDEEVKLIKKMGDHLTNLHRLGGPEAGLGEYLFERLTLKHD
UniProt Q14202, sequence (Q14202 whole entry, one chain of several): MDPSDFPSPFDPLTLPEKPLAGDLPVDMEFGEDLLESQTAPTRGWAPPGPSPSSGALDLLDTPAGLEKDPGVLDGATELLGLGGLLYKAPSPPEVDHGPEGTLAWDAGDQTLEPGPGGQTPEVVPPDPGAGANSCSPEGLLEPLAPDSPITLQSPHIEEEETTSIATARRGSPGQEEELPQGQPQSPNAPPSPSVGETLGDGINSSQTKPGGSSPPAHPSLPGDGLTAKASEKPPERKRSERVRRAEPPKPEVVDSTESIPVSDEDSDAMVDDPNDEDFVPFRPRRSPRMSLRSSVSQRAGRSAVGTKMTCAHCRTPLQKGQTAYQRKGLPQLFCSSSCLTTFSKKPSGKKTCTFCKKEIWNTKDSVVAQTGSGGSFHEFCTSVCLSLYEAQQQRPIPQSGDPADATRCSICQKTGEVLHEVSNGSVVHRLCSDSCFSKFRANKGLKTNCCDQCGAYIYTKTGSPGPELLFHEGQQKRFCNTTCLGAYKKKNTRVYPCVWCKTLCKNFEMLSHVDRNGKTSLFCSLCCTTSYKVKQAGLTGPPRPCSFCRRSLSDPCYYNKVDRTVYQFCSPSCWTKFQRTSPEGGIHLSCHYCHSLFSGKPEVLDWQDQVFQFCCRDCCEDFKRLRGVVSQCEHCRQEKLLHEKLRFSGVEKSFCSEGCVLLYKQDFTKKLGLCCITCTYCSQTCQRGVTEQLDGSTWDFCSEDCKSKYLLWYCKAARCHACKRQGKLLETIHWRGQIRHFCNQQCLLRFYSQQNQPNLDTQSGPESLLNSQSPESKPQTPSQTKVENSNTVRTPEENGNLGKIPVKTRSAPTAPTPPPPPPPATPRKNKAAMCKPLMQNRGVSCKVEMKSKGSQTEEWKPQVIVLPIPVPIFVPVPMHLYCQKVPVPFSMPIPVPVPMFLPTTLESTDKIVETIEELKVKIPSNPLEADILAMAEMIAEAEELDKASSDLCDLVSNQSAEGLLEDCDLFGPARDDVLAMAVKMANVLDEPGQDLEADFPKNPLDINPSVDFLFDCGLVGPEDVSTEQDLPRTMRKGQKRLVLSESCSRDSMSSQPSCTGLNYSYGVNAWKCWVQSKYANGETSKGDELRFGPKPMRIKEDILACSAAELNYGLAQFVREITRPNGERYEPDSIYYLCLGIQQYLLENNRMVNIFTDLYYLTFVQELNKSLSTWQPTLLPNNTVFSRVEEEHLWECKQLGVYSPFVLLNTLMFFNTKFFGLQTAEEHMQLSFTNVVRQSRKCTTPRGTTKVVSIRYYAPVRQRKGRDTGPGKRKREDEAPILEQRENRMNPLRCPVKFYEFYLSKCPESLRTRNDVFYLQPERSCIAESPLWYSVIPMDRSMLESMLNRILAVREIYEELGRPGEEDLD
UniProt Q15004, sequence (Q15004 whole entry, one chain of several): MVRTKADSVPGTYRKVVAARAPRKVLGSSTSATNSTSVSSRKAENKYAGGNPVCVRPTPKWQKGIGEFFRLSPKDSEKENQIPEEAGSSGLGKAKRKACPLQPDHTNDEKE
UniProt O00764, sequence (O00764 whole entry, one chain of several): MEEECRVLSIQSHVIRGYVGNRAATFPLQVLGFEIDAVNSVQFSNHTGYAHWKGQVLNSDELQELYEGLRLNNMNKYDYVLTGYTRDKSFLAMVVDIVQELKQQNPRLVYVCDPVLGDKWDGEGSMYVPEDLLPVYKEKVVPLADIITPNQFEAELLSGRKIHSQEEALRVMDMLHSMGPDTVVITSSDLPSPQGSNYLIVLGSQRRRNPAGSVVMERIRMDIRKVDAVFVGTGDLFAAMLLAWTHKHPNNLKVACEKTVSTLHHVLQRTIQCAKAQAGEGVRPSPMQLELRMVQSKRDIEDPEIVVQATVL

Target	NP40-soluble protein abundance (concentration: 0.1mM)	NP40-soluble protein abundance (concentration: 0.5mM)	NP40-soluble protein abundance (concentration: 1mM)	NP40-soluble protein abundance (concentration: 2mM)	NP40-soluble protein abundance (concentration: 4mM)	NP40-soluble protein abundance (concentration: 6mM)	NP40-soluble protein abundance (concentration: 8mM)	NP40-soluble protein abundance (concentration: 10mM)
C9JKQ7|C9JTV6|C9JZG2|P22102 (UniProt P22102)	0.96 ± 0.015	0.985 ± 0.03	0.9188 ± 0.0076	0.909 ± 0.023	0.895 ± 0.026	0.894 ± 0.017	0.863 ± 0.039	0.863 ± 0.022
F8W0Q9|Q8NEY8-2|Q8NEY8-8|Q8NEY8-9|Q8NEY8-3|Q8NEY8 (UniProt Q8NEY8)	1.01 ± 0.022	1.08 ± 0.019	1.19 ± 0.058	1.28 ± 0.096	1.41 ± 0.18	1.45 ± 0.2	1.63 ± 0.22	1.77 ± 0.42
A0A087WUC6|E9PI68|Q15005|E9PL01 (UniProt Q15005)	0.955 ± 0.026	0.955 ± 0.018	0.899 ± 0.025	0.882 ± 0.05	0.858 ± 0.041	0.881 ± 0.045	0.859 ± 0.055	0.843 ± 0.061
A0A087X1B9|P02792 (UniProt P02792)	1.09 ± 0.16	1.03 ± 0.21	1.44 ± 0.11	1.55 ± 0.054	1.64 ± 0.14	1.465 ± 0.0048	1.43 ± 0.17	1.68 ± 0.12
E7EX48|P51957|P51957-3 (UniProt P51957)	1.01 ± 0.097	0.987 ± 0.21	0.961 ± 0.21	1.01 ± 0.2	0.986 ± 0.21	0.957 ± 0.23	0.985 ± 0.25	1.06 ± 0.25
H0YKX3|Q15004 (UniProt Q15004)	1.03 ± 0.086	1.04 ± 0.062	1.07 ± 0.081	1.04 ± 0.12	0.957 ± 0.13	0.982 ± 0.15	1.19 ± 0.031	1.09 ± 0.039
F8W8G5|P10242|P10242-10|P10242-11|P10242-2|P10242-4|P10242-7|P10242-8|P10242-9 (UniProt P10242)	1.02 ± 0.063	1.04 ± 0.077	1.08 ± 0.073	1.08 ± 0.086	1.12 ± 0.037	1.12 ± 0.1	1.15 ± 0.044	1.13 ± 0.051
C9JRJ5|Q9UGP4 (UniProt Q9UGP4)	1.01 ± 0.054	1 ± 0.021	1 ± 0.043	0.955 ± 0.025	0.963 ± 0.031	0.962 ± 0.021	1.01 ± 0.038	0.965 ± 0.034
F2Z2Y4|O00764|O00764-2 (UniProt O00764)	1 ± 0.072	1.01 ± 0.09	0.942 ± 0.055	0.918 ± 0.095	0.905 ± 0.071	0.91 ± 0.08	0.88 ± 0.063	0.868 ± 0.086
A6NHB5|A6NHN7|Q14202|Q14202-2 (UniProt Q14202)	1.08 ± 0.056	1.12 ± 0.075	1.18 ± 0.092	1.31 ± 0.14	1.37 ± 0.16	1.4 ± 0.15	1.46 ± 0.15	1.42 ± 0.16
A0A0U1RRH6|O94880|O94880-2 (UniProt O94880)	1.05 ± 0.095	1.07 ± 0.14	1.15 ± 0.12	1.16 ± 0.065	1.34 ± 0.12	1.46 ± 0.096	1.65 ± 0.25	1.78 ± 0.25
A8MXF6|B7ZBD5|Q9UBK7|Q9UBK7-2|Q9UBK7-3|Q9UNT1|Q9UNT1-2|Q9UNT1-3 (UniProt Q9UNT1+Q9UBK7+B7ZBD5+A8MXF6)	1.03 ± 0.038	1.03 ± 0.035	1.02 ± 0.032	1.01 ± 0.084	0.947 ± 0.046	0.955 ± 0.071	0.949 ± 0.053	0.94158 ± 0.00038
F8VU90|Q9NYL4|Q9NYL4-2 (UniProt Q9NYL4)	0.972 ± 0.06	0.968 ± 0.052	1.04 ± 0.018	1.03 ± 0.065	1.05 ± 0.033	0.996 ± 0.078	0.922 ± 0.041	0.995 ± 0.065
